# Bioassay records as filed in PubChem BioAssay.
# H9c2 protect – modulators protecting cardiomyocytes from myocardial damage | protection from H2O2 cell death, % at 20 µM | AID 588492 | 360,000 tested, 0.63% active | H9c2 cardiomyocytes, H2O2 injury protection, ATPLite, 2 h;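 active means compounds giving at least 50% protection of heart cells from peroxide-induced death in the single-dose screen, raw or plate-pattern-corrected value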;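 further: 0% = DMSO wells with peroxide and 100% = DMSO wells without peroxide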
# GAA850 FXN act – activators of GAA850 frataxin (FXN) promoter; 360,000 tested, 0.56% active; AID 540364; HEK293 lucGAA850 FXN promoter luciferase reporter, 24 h; percent of 10 µM SAHA response; activation, % at 6 µM;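 active means activation above the average of all compounds screened plus 3 SD, cutoff fixed separately per campaign, cut at about 7.5% in these data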;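 further: 0% = DMSO wells and 100% = 10 µM SAHA wells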
# COUP-TFII inh – blocks human COUP-TFII nuclear receptor. P24468. HEK293T NGFI-A luciferase reporter, luminescence. inhibition, % at 8.6 µM. 370,000 tested, 0.7% active. AID 686940;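 active means inhibition above a per-plate cutoff, mean inhibition of test wells between control levels plus 3 SD, cut at about 38% in these data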;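 further: cells cotransfected with COUP-TFII expression vector driving the NGFI-A reporter; 0% = median of COUP-TF2 test wells and 100% = reporter-only cells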
# SMARCA2 activ – activators of SMARCA2 function; 370,000 tested, 1% active; activation, % at 9.1 µM; AID 652017; MG213 cells, MMTV-luciferase reporter, dexamethasone, overnight; in the data active means activation above about 7.8%;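 further: 0% = vehicle wells and 100% = reference activator wells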
# Gli-Sufu antag – Gli-Sufu pathway antagonism; Sufu-KO-LIGHT fibroblasts, Gli luciferase reporter luminescence; inhibition, % at 5 µM; 340,000 tested, 0.74% active; AID 588413;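 active means inhibition above about 55%, limit read from the data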;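 further: 0% = DMSO-treated cells and 100% = wells with medium but no cells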
# GalR3 antagonist – human GalR3 antagonism; O60755; HEK293 GalR3-CNG cAMP membrane potential fluorescence; galR3 body fused to GalR1 C-terminus; inhibition, % at 3 µM; 360,000 tested, 0.44% active;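 active means inhibition above the screen-wide average plus 3 SD, cut at about 13% in these data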;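 further: forskolin and galanin both at EC90 stimulate the cells; cAMP rise reported by CNG channel membrane potential dye signal; 0% = forskolin plus galanin with DMSO and 100% = forskolin alone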
# Target sequence (O60755 1-299 limits assumed): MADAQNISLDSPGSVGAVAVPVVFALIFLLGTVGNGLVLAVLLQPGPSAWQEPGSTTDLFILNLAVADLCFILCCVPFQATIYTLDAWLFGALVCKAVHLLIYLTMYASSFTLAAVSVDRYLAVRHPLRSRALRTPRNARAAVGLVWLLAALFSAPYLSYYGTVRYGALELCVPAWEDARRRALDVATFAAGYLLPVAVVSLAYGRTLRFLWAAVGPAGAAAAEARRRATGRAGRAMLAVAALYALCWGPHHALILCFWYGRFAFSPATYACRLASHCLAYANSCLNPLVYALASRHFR
# Starred values were filed as active, the others as inactive; . = no result shown; ! = not confirmed by another sample. This is a sample that favours compounds with a hit; in the whole collection about 3.4% have one here.
SMILES,H9c2 protect,GAA850 FXN act,COUP-TFII inh,SMARCA2 activ,Gli-Sufu antag,GalR3 antagonist
O=C(COC(=O)Cc1n[nH]c(=O)c2ccccc12)NNC(=O)c1ccc(Br)cc1,53*,1,-4,0,-2,2
COc1cc(NC(=O)c2ccc(N)nc2)cc(C(=O)Nc2cccc(C(F)(F)F)c2)c1,7,0,-30,7.9*!,4,-6
O=C1CC(=O)N(C2CCCCC2)C(=O)N1c1ccccc1S(=O)(=O)Oc1ccccc1,-6,.,18,-3,.,-7
CCCCn1c(NC(=O)c2ccccc2)nc2ccccc21,81*,1,-6,1,6,-5
COC(=O)C1CN(Cc2ccc(OC)cc2)CCS(=O)(=O)N1Cc1ccc(C)cc1 (stereo not drawn),.,.,9,-2,.,.
CCOc1ccc(NC(=O)CN(C)C(=O)Cc2n[nH]c(=O)c3ccccc23)cc1OCC,59*,1,-20,5,-3,-1
CC(C)(C)c1csc(NNC(=O)c2ccc(Br)cc2)n1,55*,2,2,-4,-18,4
N#C/C(=N\Nc1ccccc1)C(=N)N1CCCCC1,-9,5,-71,5,7,4
O=C(NCCc1ccccc1Cl)c1ccc2nc3ccccc3c(=O)n2c1,58*,-1,-7,0,1,-8
CC(=O)Nc1ccc(S(=O)(=O)N(C)CC(=O)OCCOc2cccc(C)c2)cc1,7,0,-11,-2,2,-2
CCOCCn1ccc2c(OCC(=O)Nc3cc(OC)ccc3OC)cccc2c1=O,53*,0,7,-1,8,-1
N=c1n(CCN2CCOCC2)c2ccccc2n1CC(=O)c1ccc(Cl)c(Cl)c1,19,1,-21,0,12,-5
COc1ccc(CNC(=O)c2sc(=O)n(Cc3ccc(C)cc3)c2C)cc1,1,-1,-14,-2,.,-2
O=C(Nc1cc(S(=O)(=O)N2CCOCC2)ccc1N1CCCC1)c1cc2c(s1)CCCC2,.,.,17,.,.,.
COc1ccccc1/C=C\C(=O)NCC(=O)N/N=C/c1cccc(OC)c1O,72*,-3,-5,-4,-20,-6
Cc1ccc(COn2c(-c3ccc(Cl)cc3)nc3ccc([N+](=O)[O-])cc32)cc1,-18,5,-54,8.2*,-105,-7
COc1ccc(CCn2c(=O)c3cccnc3n(Cc3ccc([N+](=O)[O-])cc3)c2=O)cc1OC,56*,0,8,-1,14,-4
COc1ccc(CCNC(=O)C(=O)NCC2CCCN2S(=O)(=O)c2cc(C)ccc2C)cc1 (stereo not drawn),76*,-1,21,-1,19,-1
Cc1ccc(C)c(S(=O)(=O)N2CCCC2CNC(=O)C(=O)NCCc2ccccc2)c1 (stereo not drawn),32,0,15,-1,8,-2
O=C1[C@H]2[C@@H](c3ccc(Cl)cc3)N3C(=O)N(c4cccc(F)c4)C(=O)[C@@]3(Cc3ccc(Cl)cc3)[C@H]2C(=O)N1C1CCCCC1,-3,0,.,.,-34,.
N#Cc1cccc(NC(=O)OCCN2C(=O)CCC23CCC(c2ccccc2)CC3)c1 (stereo not drawn),.,.,-21,-4,.,.
COc1cc(/C=C/C(=O)Nc2ccc3nc4n(c(=O)c3c2)CCCC4)cc(OC)c1OC,54*,-5,1,-3,7,-3
O=[N+]([O-])c1ccc2[nH]c(=S)sc2c1,-20,-1,2,-2,-5,-4
CCOC(=O)[C@@]12CN(C(=O)OC(C)(C)C)CC=C1N(Cc1ccc(OC)cc1)C(=O)[C@H]2CC(=O)NCc1ccc(C)o1,.,.,-14,-3,.,.
O=S(=O)(c1ccccc1)c1cc(O)ccc1O,41,-2,-16,2,1,-6
SMILES,H9c2 protect,GAA850 FXN act,COUP-TFII inh,SMARCA2 activ,Gli-Sufu antag,GalR3 antagonist
CCCCn1nc(NC(=O)c2cccs2)c2cc3cc(OC)ccc3nc21,62*,-3,8,2,-2,-2
c1cncc(-c2nc(NCC3COc4ccccc4O3)c3ccccc3n2)c1 (stereo not drawn),52*,-1,11,-1,8,-6
COC(=O)[C@@H](N)Cc1ccc(O)c(O)c1,58*,1,8,-1,0,0
Cn1c(C(=O)Nc2ccc3c(c2)OCO3)cc2c(=O)n(C)c3ccccc3c21,29,2,-2,-1,9,-1
O=C(CSc1nnc(-c2cccnc2)n1Cc1ccco1)c1ccccc1,50*,0,-10,-2,2,-7
Cc1ccc(C)c(S(=O)(=O)N(C(=O)c2ccncc2)c2ccc(OC(=O)c3ccncc3)cc2)c1,53*,-1,10,-8,0,2
CNC[C@@H]1Oc2ccc(NS(=O)(=O)c3ccc(Cl)cc3)cc2C(=O)N([C@H](C)CO)C[C@@H]1C,1,-1,9,-1,-5,-7
C/C(=N\NC1=NCCN1)c1ccc(N)c([N+](=O)[O-])c1,20,2,-1,0,-1,1
CN(C)c1ccc(C=c2c3ccccc3n3c2cc(-c2ccc(Cl)cc2)[n+]3C)cc1,-16,-8,59*,-9,83*,-3
Cc1ccc(CN2CCCCC(NC(=O)c3ccccc3)C2=O)cc1 (stereo not drawn),.,.,-11,-2,.,.
